# Results as given in PubChem BioAssay AID504467 (National Center for Advancing Translational Sciences (NCATS), 2011).
# Hit rate of the full screen: of about 330,000 compounds, about 7,700 (2.3%) were called active. Not shown: some 26% with an inconclusive outcome. Calls come from the whole dose curve; as a rule, active = well fitted inhibition curve with a large enough effect; inconclusive = small, poorly fitted or top-dose-only effect, or effect the other way; inactive = flat fitted curve, though single readings scatter. Shown is part of a subset that was picked to be rich in actives.
# Assay: qHTS screen for small molecules that inhibit ELG1-dependent DNA repair in human embryonic kidney (HEK293T) cells expressing luciferase-tagged ELG1; note: nearly all actives have a fitted effect of over 55% in size
# Conditions: HEK293T ELG1-luciferase reporter, luminescence, 16 h, DNA damage induced by 5-fluorouridine; series mostly up to 46.1 µM; activity change, negative = inhibition: at the top concentration
# Description: NIH Molecular Libraries Probe Production Network [MLPCN] NIH Chemical Genomics Center [NCGC] MLPCN Grant: 1 R03 MH092164-01 Assay Provider: Kyungjae Myung, NHGRI, NIH Keywords: MLPCN, qHTS, NCGC, genotoxicity, cancer Assay Overview: Cancer cells divide rapidly compared to normal cells in the body. During cell division, cancer cells need to duplicate their genome by DNA replication. The failure of genome duplication leads to cancer cells' death. Therefore, inhibitors of DNA replication could specifically kill cancer cells. Based on this concept, many chemotherapeutic agents were developed and have been used to treat cancer patients. However, there are a limited number of agents available in the clinical setting, and some of those that do exist have low efficacy and severe side effects. Therefore, if we can find the compounds that effectively block DNA replication either by directly damaging DNA or by inhibiting other cellular mechanisms, the options for cancer treatment will be broadened. With this in mind, we developed a quantitative high-throughput ELG1-luciferase reporter gene assay. Small molecules that specifically block ELG1 function in response to DNA damage can be identified by monitoring the suppression of luciferase activity. Since ELG1 defines a pathway for repairing DNA damage, agents blocking ELG1 function can be used to sensitize cancer cells to chemotherapeutic agents whose mechanism of action involves the induction of DNA damage.
# Assay Protocol Summary: For genotoxicity screening, 2,000 cells in 4 uL/well were dispensed into white, solid-bottom 1536-well plates using a solenoid-based dispenser. Following transfer of 1 uL 5-Fluorouridine and 23 nL compound or DMSO vehicle by a pin tool, the plates were incubated 16 hr at 37 °C and 5% CO2. 5 ul ONE-Glo (Promega) was then added to each plate and following a 30 min incubation at room temperature, luciferase activity was quantified on a ViewLux CCD-based plate reader.
# % is set by controls: 0 for no effect and ±100 for the full control effect; potency is the fitted concentration of half-maximal effect.
SMILES,Potency,"activity change, negative = inhibition"
CCN(CC)C(=O)Oc1ccc(NC(=O)N2CCOCC2)cc1,–,-12.4% (inactive)
CC(Cc1ccccc1)NCCC(c1ccccc1)c1ccccc1 (stereo not drawn),–,-13.5% (inactive)
CCOc1cccc(=NC2CCCCC2)c2c(C)[nH]c(C)c12,10.3 µM (active),–
O=C(c1ccccc1[N+](=O)[O-])N1CCC2(CC1)OCCO2,–,-2.85% (inactive)
COC1=CC=C2[C@H]3Cc4ccc(OC)c5c4[C@@]2(CCN3C)C1O5 (stereo partly drawn),–,3.28% (inactive)
Cc1ncoc1C(=O)NCCC(c1ccccc1)c1ccccc1,20.6 µM (active),–
O=c1[nH]c(O)c(C=Nc2cc(F)cc(F)c2)c(=O)[nH]1,–,-9.9% (inactive)
O=C(c1cc(-c2ccncc2)nc2ccccc12)N1CCC2(CC1)OCCO2,–,-25.8% (inactive)
CCOC(=O)C(O)(c1ccc(NC(=O)c2ccco2)c(OC)c1)C(F)(F)F (stereo not drawn),–,10.8% (inactive)
CN(C)CCN(CC1CCCN(Cc2ccccc2F)C1)C(=O)Cc1ccc(F)c(F)c1 (stereo not drawn),–,-0.923% (inactive)
Cc1ncc(CC(=O)n2cc(C(=O)c3cc(Cl)ccc3O)cn2)s1,20.6 µM (active),–
c1cc2c(cc1C1OCC3C(c4ccc5c(c4)OCO5)OCC13)OCO2 (stereo not drawn),–,-8.1% (inactive)
O=C(Cc1ccc(Cl)cc1)NCCN1CCN(C(=O)Cc2ccc(Cl)cc2)CC1,–,-15.8% (inactive)
CCC(C)n1c(O)c(/C=N/Nc2nc3c(c(=O)n(C)c(=O)n3C)n2C)c(=O)[nH]c1=S (stereo not drawn),23.1 µM (active),–
COc1ccc2[nH]c3c(c2c1)CCN[C@H]3C,–,-0.326% (inactive)
COc1ccc(CNCCc2c[nH]c3ccccc23)cc1OC,–,-3.99% (inactive)
COC(=O)C1=C(c2cccc(OCc3ccccc3)c2)C[C@@H]2CC[C@H]1N2C(=O)NCc1ccc(Br)cc1,–,-23.4% (inactive)
CCCCCCCCCCCCn1ccc(=N)cc1,5.8 µM (active),–
Cc1nc2ccccc2c(=O)n1-c1ccc(Cl)cc1Cl,–,-3.5% (inactive)
CCC(=O)c1ccc(OCC(=O)N2CCN(CC(=O)Nc3ccc(C)cc3)CC2)cc1,–,1.39% (inactive)
Cc1ccccc1NC(=O)COC(=O)c1cc(C)n(C2CC2)c1C,–,-17.9% (inactive)
COc1ccccc1NC(=O)N1C[C@@H]2C[C@@H](C1)c1cccc(=O)n1C2,–,7.46% (inactive)
CCN1C(=O)C(=Cc2c(C)n(CC(=O)NCC3CCCO3)c3ccccc23)C(=O)N(CC)C1=S (stereo not drawn),–,-1.72% (inactive)
CC(=O)Nc1ccc(C(=O)C(Cc2ccccc2)N(C)C)cc1 (stereo not drawn),–,4.04% (inactive)
COC(=O)C1=C(c2cccc(OCc3ccccc3)c2)C[C@@H]2CC[C@H]1N2C(=O)NNCc1ccccc1,–,-26.5% (inactive)
Cc1cccc(NC(=O)N2CC3CC(C2)c2cccc(=O)n2C3)c1 (stereo not drawn),–,23.2% (inactive)
COc1cc(-n2c(=S)[nH]c3ccc(C)cc3c2=O)c(Cl)cc1Cl,16.4 µM (active),–
CCCCn1c(=O)c(C(=O)Nc2ccccc2Cl)c(O)c2ccccc21,–,14.3% (inactive)
